Shown is part of a subset that was picked to be rich in hits.
ST2 inh: inhibitors of human ST2 (IL1RL1) binding to IL-33; inhibition, % for hits at 17 µM; AlphaLISA ST2-Fc/biotin-IL-33 interaction, 1 h; 78,000 tested, 2.3% active; Q01638; in the data active = inhibition above about 30%
Target sequence (Q01638 whole entry, looked up): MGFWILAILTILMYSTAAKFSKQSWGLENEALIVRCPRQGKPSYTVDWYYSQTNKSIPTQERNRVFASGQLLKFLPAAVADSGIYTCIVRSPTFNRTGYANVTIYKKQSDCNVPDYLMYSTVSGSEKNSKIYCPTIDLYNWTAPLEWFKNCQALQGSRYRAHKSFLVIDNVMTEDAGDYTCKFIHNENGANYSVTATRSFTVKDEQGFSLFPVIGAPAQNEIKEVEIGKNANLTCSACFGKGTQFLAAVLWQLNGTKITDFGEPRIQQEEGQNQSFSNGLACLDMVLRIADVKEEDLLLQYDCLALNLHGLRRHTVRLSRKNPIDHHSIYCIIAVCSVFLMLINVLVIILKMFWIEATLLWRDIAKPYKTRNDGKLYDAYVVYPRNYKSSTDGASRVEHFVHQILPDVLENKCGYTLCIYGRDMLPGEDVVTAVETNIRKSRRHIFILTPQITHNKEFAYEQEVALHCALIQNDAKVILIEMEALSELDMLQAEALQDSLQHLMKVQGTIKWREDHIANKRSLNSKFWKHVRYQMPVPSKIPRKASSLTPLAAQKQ
Large screens that a line does not name were inactive; ! = a repeat was not active.

CC1(C)C(=O)OC(c2ccccc2[N+](=O)[O-])C(C)(C)C1=O (stereo not given)	none
C=C(C)COc1ccc2c3c(c(=O)oc2c1C)CCCC3	none
O=C1CN(c2ncnc3nc[nH]c23)CCN1Cc1cccc(F)c1	none
CC(C)c1cc(C2CCN(C(=O)C3CC(=O)c4ccccc43)CC2)[nH]n1 (stereo not given)	none
CCOC(=O)C1=C(N)OC2=C(C(=O)CC(c3ccccc3)C2)C1c1ccccc1C (stereo not given)	none
O=C1C(Nc2ccccc2)=CC(=NS(=O)(=O)c2cccs2)c2ccccc21	ST2 inh 86%
O=C(NC1(c2cc(F)ccc2F)CC1)C1CC2(CCNCC2)CN1 (stereo not given)	none
Cc1ccc(S(=O)(=O)N2CCN(c3nc(C)cc(N4CCCC4)n3)CC2)c(C)c1	none
COc1ccc(I)c(OC)c1	none
Cc1nc(C2CCNCC2)cc(N2[C@@H]3CC[C@H]2CC(O)C3)n1 (stereo not given in full)	none
O=C(Nc1ccc(N2CCOCC2)cc1)c1cccc([N+](=O)[O-])c1	ST2 inh 30%
CCOC(=O)C1=C(C)Nc2nc(SCc3ccccc3)nn2C1c1cc(OC)ccc1OC (stereo not given)	none
Cc1ccc(Cn2c(CCNC(=O)Nc3cccc(Br)c3)nc3cccnc32)cc1	none
Clc1nc(-c2ccccc2)ncc1-c1ccccc1	none
CS(=O)(=O)c1ccc(C(=O)N2CCC3(CC2)C(=O)Nc2ccccc23)cc1	none
O=C(O)c1cccc(Nc2nc(-c3cccs3)cs2)c1	none
Cc1cc([N+](=O)[O-])nn1Cc1ccc(-c2nc(-c3nonc3N)no2)cc1	none
Cc1c(Cl)cccc1-n1ncnc1-c1cccc([N+](=O)[O-])c1	ST2 inh 35%
CCOc1ccc(N2C(=O)CC(Sc3nc4c(cc3C#N)CCC4)C2=O)cc1 (stereo not given)	none
COc1ccc2nc(NC(=O)c3ccc(Cl)s3)sc2c1	none
O=C1N=c2ccc(F)cc2=C1c1sc(Nc2ccc(Br)cc2)nc1O	none
CC1CC(C)CN(C(=O)c2ccc3c(c2)ncn3C2CCCC2)C1 (stereo not given)	none
Cc1ccc(-c2cc(C(=O)O)c3cc4c(C(=O)O)cc(-c5ccc(C)o5)nc4cc3n2)o1	ST2 inh 91%
CN(CCCn1cccn1)C(=O)c1ccc(NC(=O)C2CCC2)cc1	none
O=[N+]([O-])c1ccc(O)c(C=Nc2ccc3oc(Cc4ccccc4)nc3c2)c1	ST2 inh 48%
O=C1OC(c2ccc(Oc3ccccc3)cc2)=C/C1=C\c1ccco1	ST2 inh 54%
CCc1cccc(NC(=O)CN2CCCN(Cc3cccc(F)c3)S2(=O)=O)c1	none
COc1ccccc1N1CCN(C(=O)CCC2=NS(=O)(=O)c3ccccc3N2)CC1	none
O=C1C(=C(c2ccccc2)c2ccccc2)C(=O)c2ccccc21	ST2 inh 39%
Cc1ccc(Cc2c(C)nc3nc(SCC(=O)N4CCCC4)nn3c2C)cc1	none
CCN(C/C=C/c1ccccc1)C(=O)c1ccc(NC(C)=O)cc1	none
COc1ccc(/C=C2\N=C(c3ccc(-c4ccccc4)cc3)OC2=O)cc1	none
CN(C)CCNC(=O)C1(O)c2ccccc2NC(=O)N1c1ccccc1 (stereo not given)	none
O=C1CC(Sc2ccccn2)C(=O)N1c1ccc(Br)cc1 (stereo not given)	ST2 inh 40%
Cc1cccc(Cn2c(CNS(=O)(=O)c3ccccc3)nc3cccnc32)c1	none
CCSC1=N/C(=C2\C=Cc3ccccc3N2CC)C(=O)S1	ST2 inh 73%
N#C/C(=C\c1cccc([N+](=O)[O-])c1)c1nc(-c2ccc3c(c2)OCO3)cs1	none
NC(=O)C1CCN(c2nc(O)c(C3=c4ccccc4=NC3=O)s2)CC1	none
CCc1ccc(CN(C)Cc2cnc3c(-c4ccccc4)cnn3c2)nc1	none
O=S(=O)(c1ccc(Cl)cc1)c1nc(/C=C/c2ccccc2)oc1N1CCOCC1	ST2 inh 31%
COc1ccc(N2C(=O)S/C(=C\c3ccc(O)cc3)C2=O)cc1	none
C=CCn1c(C)csc1=Nc1ccc(S(=O)(=O)Nc2nc(C)cc(C)n2)cc1	none
CCOc1ccc(N2C(=O)CC(N3CCN(c4ccc(F)cc4)CC3)C2=O)cc1 (stereo not given)	none
CC1(C)CC(=O)C2=C(C1)OC(N)=C(C#N)C2c1cccc([N+](=O)[O-])c1 (stereo not given)	none
CN1CCC(N2CC[C@H](c3nc4ccccc4o3)C2)CC1	none
CCOC(=O)c1nn(CCc2ccc(OC)cc2)c2c1CN(Cc1cccn1-c1ccccn1)CC2	none
C[C@@H]1CN(Cc2nc(Cc3ccccc3Cl)no2)C[C@H](C)O1	none
CCN(CC)c1cc(C)c2cc(NC(=O)c3cnccn3)ccc2n1	none
O=C1NC(=Nc2ccccc2)S/C1=C/c1ccc(O)c(O)c1	ST2 inh 35%

Screening results from PubChem.
